From ChEMBL document CHEMBL1961873, “Compounds: GSK PKIS; Assays: Nanosyn kinase panel” (2012)
Where “and” joins values, the source holds several entries; their conditions need not be identical. Identical values can stand only once.
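Also: mean inhibition of IKKε reported, from the GSK PKIS dataset.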

What follows are molecules tested against T1, Inhibitor of nuclear factor kappa-B kinase subunit epsilon (Homo sapiens) (UniProt Q14164). Settings: at 0.1 µM.
T1 sequence (whole entry): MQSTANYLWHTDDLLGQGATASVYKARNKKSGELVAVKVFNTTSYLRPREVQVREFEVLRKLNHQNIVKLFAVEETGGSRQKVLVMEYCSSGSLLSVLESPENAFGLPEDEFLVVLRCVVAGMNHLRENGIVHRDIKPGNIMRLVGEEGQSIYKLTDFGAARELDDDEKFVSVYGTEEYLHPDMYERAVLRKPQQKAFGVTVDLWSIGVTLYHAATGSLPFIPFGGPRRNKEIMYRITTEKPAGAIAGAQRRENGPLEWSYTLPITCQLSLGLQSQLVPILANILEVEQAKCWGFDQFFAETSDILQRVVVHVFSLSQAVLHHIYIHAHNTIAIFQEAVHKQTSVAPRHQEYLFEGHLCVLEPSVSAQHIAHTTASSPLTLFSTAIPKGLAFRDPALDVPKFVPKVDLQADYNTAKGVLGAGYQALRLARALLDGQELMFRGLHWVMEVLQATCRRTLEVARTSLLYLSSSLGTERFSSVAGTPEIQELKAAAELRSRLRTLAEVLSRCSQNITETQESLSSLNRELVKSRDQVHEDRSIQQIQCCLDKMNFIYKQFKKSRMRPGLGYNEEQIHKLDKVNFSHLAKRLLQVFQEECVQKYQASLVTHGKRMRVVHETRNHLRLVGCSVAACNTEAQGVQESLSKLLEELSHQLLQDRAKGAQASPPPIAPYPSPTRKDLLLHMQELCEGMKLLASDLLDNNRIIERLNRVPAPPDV
In the case of `Cc1ccc(-c2cc3c(NC(=O)C4CC4)ncnc3o2)cc1`, the inhibition is reported as 4.06%.
In the case of `Nc1nccc(-c2c(-c3ccc(F)cc3)ncn2C2CCNCC2)n1`, the inhibition is reported as -4.18% and 0.25%.
Work on `CS(=O)(=O)Nc1ccc(-c2ccc3c(NC(=O)C4CC4)n[nH]c3c2)cc1` yielded an inhibition of -0.23%.
For `Cn1c(-c2nonc2N)nc2cnccc21`, the inhibition was 6.16%.
For `Cc1cc(O)cc(C)c1/C=C/c1cncc(C(N)=O)c1`, the inhibition was 1.74%.
Molecule `CNC(=O)c1sc(-n2cnc3cc(OC)c(OC)cc32)cc1OCc1ccccc1C(F)(F)F` has an inhibition of 7.72%.
`COC(=O)Nc1nc2ccc(Oc3ccc(NC(=O)Nc4cc(C(F)(F)F)ccc4F)cc3)cc2s1` gave an inhibition of -0.11%.
Work on `COc1cc2c(cc1Nc1nc(Nc3cccc(F)c3C(N)=O)c3cc[nH]c3n1)N(C(=O)CN1CCN(C(C)C)CC1)CC2` yielded an inhibition of 3.12%.
`CS(=O)(=O)CCNCc1ccoc1-c1ccc2ncnc(Nc3ccc(OCc4ccccc4)cc3)c2c1` was tested, and the inhibition was -0.44%.
With `O=C(O[C@H]1CN[C@H](C#Cc2cc3ncnc(Nc4ccc5c(cnn5Cc5ccccc5)c4)c3s2)C1)N1CCOCC1` the inhibition was -7.28%.
Molecule `COc1c(C(N)=O)cc(-c2ccc(Cl)cc2)cc1-c1ccc(S(N)(=O)=O)cc1` has an inhibition of 8.74%.
Work on `CCS(=O)(=O)c1ccc(OC)c(Nc2ncc(-c3cccc(C(C)=O)c3)o2)c1` yielded an inhibition of 6.89%.
`CNC(=O)c1ncccc1Nc1nc(Nc2cc3c(cc2OC)CCCN3C(=O)CN(C)C)nc2[nH]ccc12` gave an inhibition of 5.04%.
`CC(C)c1ccc(-c2cc(-c3c[nH]nc3-c3ccccn3)ccn2)cc1` was tested, and the inhibition was 1.33%.
Molecule `Fc1cccc(COc2ccc(Nc3ncncc3C#Cc3ccccc3)cc2Cl)c1` has an inhibition of 7.72%.
With `FC(F)(F)CNc1nccc(-c2cnn3ncccc23)n1` the inhibition was 6.69%.
With `CN1CCC(C(=O)Nc2n[nH]c3nc(-c4ccc(O)cc4)c(Br)cc23)CC1` the inhibition was 8.54% and 3.19%.
With `CS(=O)(=O)CCNCc1ccc(-c2ccc3ncnc(Nc4ccc(OCc5ccccc5)cc4)c3c2)o1` the inhibition was 5.66%.
In the case of `O=C1Nc2ccccc2/C1=C1\CCc2cc(O)ccc21`, the inhibition is reported as 6.27%.
For `CNC(=O)c1cncc(/C=C/c2ccccc2C)c1`, the inhibition was 5.9%.
`NC(=O)c1ccc2c(-c3ccnc(NCCCO)n3)c(-c3ccc(F)cc3)nn2c1` was tested, and the inhibition was 4.91%.
Work on `N#Cc1cccc(Nc2ncc(-c3ccccc3)o2)c1` yielded an inhibition of 5.55%.
For `CN1CCN(Cc2ccc(-c3cc4ncnc(Nc5ccc(OCc6cccc(F)c6)c(Cl)c5)c4s3)o2)CC1`, the inhibition was 3.75% and 4.88%.
`NS(=O)(=O)c1cccc(N/C=C2\C(=O)Nc3ccccc32)c1` gave an inhibition of 6.35%.
`COc1ccc(Nc2ncc(-c3ccccc3)o2)cc1OC` showed an inhibition of 2.76%.
Molecule `CCn1c(-c2nonc2N)nc2cncc(C(=O)NCCNC)c21` has an inhibition of 7.73%.
`NS(=O)(=O)c1ccc(N/N=C2\C(=O)Nc3cccc(CCc4ccncc4)c32)cc1` gave an inhibition of -0.26%.
`c1ccc(-c2n[nH]cc2-c2ccnc(-c3ccc(OCCn4ccnc4)cc3)c2)nc1` showed an inhibition of 0.86%.
For `c1cnn2ncc(-c3ccnc(NCCCN4CCOCC4)n3)c2c1`, the inhibition was 9.87%.
In the case of `CCN1CCC(C(=O)Nc2n[nH]c3nnc(-c4cccc(F)c4F)cc23)CC1`, the inhibition is reported as -2.1%.
`O=C(Nc1n[nH]c2nnc(-c3cccnc3)cc12)C1CC1` showed an inhibition of -2.46%.
